This note sets out measurements from the OligoGym collection.
Also: reference of the scale not given here.

The target in one experiment is CDC34. As to the kind of experiment: pooled miR-30 sensor sort-seq; sequence = guide strand. The conditions noted are these: shRNA.
The sequence TTCCACTTCCTGTACATCACGG came in with a sensor-assay potency score (higher = more potent) of -0.553.
As to TAGTCGATGGGGAACTTGAGGC, the sensor-assay potency score (higher = more potent) is -1.23.
Consider TTGCTCTCTTTCCACTTCCTGT, for which the sensor-assay potency score (higher = more potent) was -0.991.
As for ATGATGTCTGTGTACTCCCGAT, the sensor-assay potency score (higher = more potent) is -1.21.
On to TTCCTGTACATCACGGAGGCGT, for which the sensor-assay potency score (higher = more potent) was -0.234.
As for TCGTAGTAGTCGTCGTAGAAGA, the sensor-assay potency score (higher = more potent) was -1.53.
On the same count and under the same terms, in the case of TCGTCGTAGAAGAGGTCTGAGC it was -1.59; in that of TTGAGCTCCAGCAGCAGCGCCT, -0.656; in that of TAGAAGAGGTCTGAGCCCTCGT, -0.00353.
The same measure, in the same setting: the same measure for TAGTCGTCGTAGAAGAGGTCTG: -0.479; for TTGGTCAGGAACCGAAAGGCTG: -0.731; for TCCACTTCCTGTACATCACGGA: -0.313.
Turning to ACACTCAGGAGAATGGTCCTGA, the sensor-assay potency score (higher = more potent) is 0.312.
Same read-out and setting: the same measure for TGGTCTTCACGCAGTACTCGGC: -1.2; for TCGTCCACCAGTGTCACGCGGA: -0.898.
Still for that read-out and setting: in the case of TAGTAGTCGTCGTAGAAGAGGT it was -0.785; in that of TGTCTGTGTACTCCCGATCCTT, -1.06.
In turn, TTAGGGTGCCACATCTTGGTCA yielded a sensor-assay potency score (higher = more potent) of -0.421.
Consider TAGATCGCCCTCGTCCACCAGT, for which the sensor-assay potency score (higher = more potent) is -0.743.
As to TTGGTCTTCACGCAGTACTCGG, the sensor-assay potency score (higher = more potent) is -1.15.
With TAGGGTGCCACATCTTGGTCAG, the sensor-assay potency score (higher = more potent) was 0.104.
Sequence TCATCGTCCCCGAAGCAGCTGT displayed a sensor-assay potency score (higher = more potent) of -0.635.
In the case of TCGTAGAAGAGGTCTGAGCCCT, the sensor-assay potency score (higher = more potent) was -0.356.
For the sequence TCCTCGTAGTAGTCGTCGTAGA, the sensor-assay potency score (higher = more potent) is -1.72.

The next experiment addresses CDC42BPB. The description is as above. Conditions: shRNA.
Turning to TCATCTTCAAACATGATCCAAA, the sensor-assay potency score (higher = more potent) is -0.68.
Regarding TTTCCTTGGACAACACTGGAGG, the sensor-assay potency score (higher = more potent) is -0.765.
The sequence TTTAATGTCTCTGTGCACGTAA came in with a sensor-assay potency score (higher = more potent) of 0.422.
For TTCGATTTCTTCATTTAGCTTT, the sensor-assay potency score (higher = more potent) came to 0.598.
As to TAGAGCATCTCATACATGCAGA, the sensor-assay potency score (higher = more potent) is -0.774.
Same read-out and setting: the same measure for TTGAAGTAGATCAAGCGTGGAG: 0.0489; for TTTGATTTCTTTATCTCGGTTT: 0.716; for TACTATTCTCTTAAGGTCCTAG: -0.0384.
For the sequence TTTGATTTTGGAAATCTCTTGC, the sensor-assay potency score (higher = more potent) stood at 0.44.
TTCTGAATCATGCACCTCCTTC yielded a sensor-assay potency score (higher = more potent) of -0.418.
Regarding TTTCACTTCTAGCACATGGGAG, the sensor-assay potency score (higher = more potent) is -0.202.
The same measure, in the same setting: the same measure for TTATTTCAAAGTCTTCTCGATG: -1.07.

A further experiment has as its target CDC42SE1. The experiment is described as above. The conditions noted are these: shRNA.
TTGCTCCATGGCCTATCTCGGT displayed a sensor-assay potency score (higher = more potent) of -1.82.
In turn, TTCTCTTCTTCTTCGGCTGGGG returned a sensor-assay potency score (higher = more potent) of -0.102.
As to TCATCTGCTCCTGAACTGCACC, the sensor-assay potency score (higher = more potent) is -1.23.
